Experimental data: PubChem BioAssay (NCI)
About 79,000 compounds went through this panel and 15% of them were active in at least one assay; those are over-represented in the sample as a whole. A number with no mark means an inactive call. Calls of active or inactive are those of the source. Cut-off read from the data, not from the text of the source: active = growth inhibition above about 70%; inactive = the rest.

Assays:
[1] = NCI Yeast Anticancer Drug Screen. Data for the rad50 strain (AID 155);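 note: 0% = growth of vehicle-only cultures of the same strain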; conditions: S. cerevisiae rad50 strain growth inhibition, active compounds read high
In short: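 Inhibition values express reduced yeast growth in compound-treated cultures relative to vehicle-treated controls.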

[2] = NCI Yeast Anticancer Drug Screen. Data for the mec2-1 strain (AID 157); conditions: S. cerevisiae mec2-1 strain, active compounds read high
In short: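 Mutant yeast (mec2-1) grown with compound; growth inhibition relative to vehicle control reported.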

[3] = NCI Yeast Anticancer Drug Screen. Data for the sgs1 mgt1 strain (AID 161);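 note: 0% = growth of cultures given vehicle only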; conditions: S. cerevisiae sgs1 mgt1 strain, active compounds read high
In short: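 Compounds are added to genetically altered yeast, and growth is compared with cultures given vehicle alone to give percent inhibition.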

[4] = NCI Yeast Anticancer Drug Screen. Data for the cln2 rad14 strain (AID 165);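 note: 0% = growth equal to vehicle treated cultures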; conditions: S. cerevisiae cln2 rad14 strain, active compounds read high
In short: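 Readout is yeast growth inhibition versus vehicle-treated controls, using a strain with cln2 and rad14 alterations exposed to compound.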

[5] = NCI Yeast Anticancer Drug Screen. Data for the bub3 strain (AID 167); conditions: S. cerevisiae bub3 mutant strain, active compounds read high
In short: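 Steps: expose the mutant yeast strain to compound; grow alongside vehicle-treated cultures; measure growth; express inhibition against the vehicle cultures.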

[6] = NCI Yeast Anticancer Drug Screen. Data for the mlh1 rad18 strain (AID 175); conditions: S. cerevisiae mlh1 rad18 strain growth inhibition, active compounds read high
In short: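 Genetically defined yeast (DNA repair-deficient) exposed to compounds; growth inhibition determined relative to vehicle.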

[7] = at 5.0 µM (retest, dose inferred, filed as 0.5)
[8] = at 50.0 µM (retest, dose inferred, filed as 5.0)

Row | SMILES | growth inhibition [1, 7] | growth inhibition [1, 8] | growth inhibition ([1]; at 50.0 µM) | growth inhibition [2, 7] | growth inhibition [2, 8] | growth inhibition ([2]; at 50.0 µM) | growth inhibition [3, 7] | growth inhibition [3, 8] | growth inhibition ([3]; at 50.0 µM) | growth inhibition [4, 7] [%] | growth inhibition [4, 8] | growth inhibition ([4]; at 50.0 µM) | growth inhibition [5, 7] | growth inhibition [5, 8] | growth inhibition ([5]; at 50.0 µM) | growth inhibition [6, 7] | growth inhibition [6, 8] | growth inhibition ([6]; at 50.0 µM)
1 | Fc1ccc(C2(CCCN3CCc4[nH]c5cc(F)ccc5c4C3)OCCO2)cc1 | 31% | 97% (active) | 70.2% (active) | 27% | 98% (active) | 79% (active) | 25% | 99% (active) | 84.5% (active) | 18 | 96% (active) | 83.3% (active) | 24% | 98% (active) | 39.5% | 29% | 99% (active) | 91% (active)
2 | O=c1oc(-c2ccc(Cl)c([N+](=O)[O-])c2)ns1 | 1% | 92% (active) | 97.1% (active) | 3% | 93% (active) | 95.3% (active) | 4% | 89% (active) | 97.8% (active) | 4 | 48% | 53.6% | 1% | 91% (active) | 97.2% (active) | 2% | 98% (active) | 91.8% (active)
3 | CN(NC(=O)/C(=C\c1ccco1)NC(=O)c1ccccc1)c1cn[nH]c(=O)c1Cl | 9% | 36% | 86.2% (active) | -9% | 13% | 83.4% (active) | -2% | 6% | 87.8% (active) | 7 | 13% | 62.7% | -10% | 27% | 90.6% (active) | -6% | 47% | 93.5% (active)
4 | COc1cc2c(Cc3ccc(OC)c(OC)c3)[n+](Cc3ccccc3)ccc2cc1NCc1ccccc1 | 90% (active) | 98% (active) | 89% (active) | 90% (active) | 99% (active) | 92.2% (active) | 93% (active) | 99% (active) | 86% (active) | 65 | 98% (active) | 89.6% (active) | 92% (active) | 99% (active) | 81.1% (active) | 88% (active) | 99% (active) | 92.7% (active)
5 | CC(C)CC(C(=O)SCC(C)N1CCCC1)c1ccccc1 (centres undefined) | 0% | 35% | 48% | 8% | 33% | 36.1% | 26% | 56% | 49.6% | 12 | 43% | 71.4% (active) | 15% | 59% | 51.8% | 11% | 37% | 59.2%
6 | Cc1c(O)ccc(C(=O)CCl)c1O | -147% | 38% | 58.8% | -44% | 5% | 61.6% | -53% | 42% | 60.4% | -55 | -11% | 12.9% | -69% | -3% | 41.4% | -111% | 33% | 68.3%
7 | N#CC1C(=O)NC(=O)C(C#N)C1c1c(Cl)cccc1Cl (centres undefined) | 5% | 72% (active) | 96.2% (active) | 1% | 55% | 92.5% (active) | 4% | 91% (active) | 94% (active) | 8 | 28% | 48.1% | -7% | 74% (active) | 91% (active) | 1% | 93% (active) | 94.7% (active)
8 | CCCCN(CCCC)CC(=O)c1ccc2cc(Cl)c3ccccc3c2c1 | 20% | 91% (active) | 95.3% (active) | 23% | 93% (active) | 95.5% (active) | 56% | 90% (active) | 95.8% (active) | 7 | 90% (active) | 92.7% (active) | 18% | 91% (active) | 95.3% (active) | 31% | 84% (active) | 94.7% (active)
9 | O=C(Nc1cccc(NC(=O)c2cc(=O)c3ccccc3o2)n1)c1cc(=O)c2ccccc2o1 | 34% | 34% | 62.6% | 13% | 13% | 14.9% | -4% | -4% | 21.7% | 21 | 21% | 24.2% | 15% | 15% | 58.5% | 24% | 24% | 67.3%
10 | O=C1/C(=C(/Br)I)c2ccccc2-c2ccccc21 | 98% (active) | 87% (active) | 7.85% | 99% (active) | 91% (active) | 58.9% | 96% (active) | 94% (active) | 64.3% | 53 | 90% (active) | 44% | 99% (active) | 89% (active) | 75.7% (active) | 99% (active) | 88% (active) | 59%
11 | CC(=O)OC1C(O)C(C)OC(OC(=O)C2CCC3C(C2)OC2(CC(OC(=O)/C=C/c4ccccc4)C(C)CO2)C32CO2)C1OC1OC(C)C(O)C(O)C1O (centres undefined) | 23% | 97% (active) | 88% (active) | 18% | 98% (active) | 89.9% (active) | 26% | 98% (active) | 47.1% | 17 | 92% (active) | 75.6% (active) | 21% | 97% (active) | 88% (active) | 34% | 97% (active) | 88% (active)
12 | COc1ccc2c(ccc[n+]2CC(=O)c2ccc(-c3ccccc3)cc2)c1 | -24% | 5% | 13.1% | -5% | -1% | 14.8% | -20% | 24% | 2.75% | -2 | 5% | -12.8% | 3% | 8% | -2.75% | -3% | 12% | 40%
13 | Cc1ccc(S(=O)(=O)NC(Cc2ccccc2)C(=O)CCl)cc1 (centres undefined) | 61% | 99% (active) | 89.9% (active) | 66% | 99% (active) | 92.8% (active) | 74% (active) | 98% (active) | 88.8% (active) | 44 | 88% (active) | 84.8% (active) | 79% (active) | 99% (active) | 84.5% (active) | 86% (active) | 98% (active) | 84.7% (active)
14 | COC(=O)[C@@]12OC[C@]34[C@H]([C@@H](O)[C@@H]1O)[C@@]1(C)CC(=O)C(OC(=O)CC(=O)OC5=C(C)[C@@H]6C[C@H]7OC(=O)[C@H](OC(=O)/C=C(\C)C(C)C)[C@H]8[C@]9(C(=O)OC)OC[C@]78[C@H]([C@@H](O)[C@@H]9O)[C@@]6(C)CC5=O)=C(C)[C@@H]1C[C@H]3OC(=O)[C@H](OC(=O)/C=C(\C)C(C)C)[C@@H]24 | 45% | 98% (active) | 90.3% (active) | 43% | 99% (active) | 92.3% (active) | 42% | 98% (active) | 92.5% (active) | 49 | 98% (active) | 89.6% (active) | 57% | 99% (active) | 92.2% (active) | 58% | 97% (active) | 84.5% (active)
15 | C=C1C(C2(C)C(OC(C)=O)CC(=O)OC(C)(COC(C)=O)C2CC(=O)OC)C(OC=O)C(OC(=O)C(O)C(C)CC)C2(C)C(c3ccoc3)CC(=O)C12O (centres undefined) | -15% | -28% | 76.9% (active) | -5% | -16% | 68.7% | 4% | -32% | 57.5% | -6 | 0% | 81.5% (active) | -36% | -23% | 79.8% (active) | -2% | -53% | 90% (active)
16 | CCc1nc(N)nc(N)c1-c1ccc(NCCCN)c([N+](=O)[O-])c1 | -15% | -17% | 69.7% | 17% | -2% | 44.8% | -19% | -36% | 69.2% | -15 | -5% | 69% | -44% | -18% | 6.45% | -17% | -36% | 82.5% (active)
17 | COC1/C=C\OC2(C)Oc3c(C)c(O)c4c(c3C2=O)C(=O)C=C(NC(=O)C(C)=C/C=C\C(C)C(O)C(C)C2OC(C)(C)OC(C1C)C2C)C4=O (centres undefined) | -4% | 93% (active) | 28.9% | 24% | 37% | 33.5% | 1% | 52% | 41.8% | 19 | 74% (active) | 31.9% | -3% | 93% (active) | 14.9% | 1% | 77% (active) | 38.5%
18 | Cc1cc(Cl)ccc1N1C(=O)C(=O)C(c2nc3ccccc3o2)C(=O)C1=O | 31% | 98% (active) | 86.3% (active) | 21% | 99% (active) | 64.7% | 38% | 98% (active) | 88.8% (active) | 31 | 98% (active) | 79.9% (active) | 22% | 96% (active) | 49.1% | 25% | 96% (active) | 87.8% (active)
